The record followed here is PubChem BioAssay.

The source made the active and inactive calls. The rule behind the calls is not given here.

The target of the test is Pantothenate synthetase (Mycobacterium tuberculosis (strain ATCC 25618 / H37Rv)) (UniProt P9WIL5). As to the kind of experiment: Recombinant Mtb pantothenate synthetase (PanC) inhibitors, coupled enzyme, confirmatory (AID 375).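 Note: 0% = full reaction with vehicle and 100% = no enzyme background.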 The conditions noted are these: coupled enzyme assay; at 10 µM, stronger effect = higher value.
Chain of Pantothenate synthetase (Mycobacterium tuberculosis (strain ATCC 25618 / H37Rv)) (P9WIL5 whole entry, looked up): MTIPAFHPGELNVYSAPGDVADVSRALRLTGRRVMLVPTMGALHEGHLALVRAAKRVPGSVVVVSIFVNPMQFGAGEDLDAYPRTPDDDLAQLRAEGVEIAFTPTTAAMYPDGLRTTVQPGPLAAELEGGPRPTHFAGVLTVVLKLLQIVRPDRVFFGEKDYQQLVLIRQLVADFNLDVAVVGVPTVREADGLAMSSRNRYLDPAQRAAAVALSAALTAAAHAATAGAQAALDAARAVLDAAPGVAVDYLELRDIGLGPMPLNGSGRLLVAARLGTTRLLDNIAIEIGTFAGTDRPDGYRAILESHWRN
Turning to `c1ccc(-c2cn3cccnc3n2)cc1`, the inhibition (as a rule, the change of the read-out against control, counted positive when it falls) is 0% (inactive). The same measure for `Cc1cccc2cc(CN(Cc3nnnn3Cc3ccco3)C3CCCC3)c3nnnn3c12`: 3% (inactive); for `CCCN1C=CC(=C2C(=O)c3ccccc3C2=O)C=C1`: 0% (inactive); for `CCOC(=O)C1=C(c2ccccc2)NC(=O)NC1c1ccc(N(C)C)cc1` (centres undefined): 0% (inactive). The same measure for `CCOC(=O)C(CC)Sc1ncnc2nc[nH]c12` (centres undefined): 0% (inactive); for `O=c1[nH]c2cc3c(cc2cc1C(c1nnnn1C1CCCCC1)N1CCSCC1)OCCO3` (centres undefined): 4% (inactive); for `CC(C)Cn1c(N)c(C(=O)COC(=O)c2cc(-c3ccco3)nc3ccccc23)c(=O)n(C)c1=O`: 7% (inactive). For `CCOC(=O)/C=C1\SCC(=O)N1Cc1ccc(Br)cc1`, the inhibition was 0% (inactive). Next, `CCOC(=O)c1nc2sc3c(c2c(=O)[nH]1)CCCC3`: 0% (inactive); `O=C(NC1CCCCC1)C(c1ccc(Cl)cc1)N(C(=O)c1cnccn1)c1ccc2c(c1)OCO2` (centres undefined): 0% (inactive).

`CCn1cc(C(=O)OCC(=O)OC2CC(C)CCC2C(C)C)c(=O)c2ccc(C)nc21` (centres undefined): the inhibition is 5% (inactive).

For the molecule `CCOC(=O)C(C(C)=O)c1nc(C)nc2c1nnn2Cc1ccccc1Cl` (centres undefined), the inhibition was 0% (inactive). Next, `Cc1nc(-c2cnn(-c3ccccc3)c2)c2cc(C)oc2n1`: 2% (inactive). The same measure for `CC1Cc2nc(SCC(N)=O)n(Cc3ccccc3)c(=O)c2S1` (centres undefined): 0% (inactive); for `CCS(=O)(=O)N1CCCC(C(=O)NCCc2ccc(OC)c(OC)c2)C1` (centres undefined): 4% (inactive). Next, `CC(=O)Nc1ccc(-c2nn[nH]n2)cc1Cl`: 0% (inactive); `O=C(O)c1cccn2c(=O)c3ccccc3nc12`: 0% (inactive); `CCCn1c(SCC(=O)Nc2nnc(-c3ccccc3)s2)nnc1-c1ccccn1`: 0% (inactive).

Regarding `COc1ccc(CC(=O)Nc2ccc(-c3nnc(-c4ccc(C)cc4)o3)cc2)cc1`, the inhibition is 4% (inactive). The same measure for `CCCCCn1c(=O)[nH]c2cc(C(=O)NCCCN3CCCCC3)ccc2c1=O`: 3% (inactive); for `CC(C)c1nnc(NC(=O)c2cnccn2)s1`: 0% (inactive). The same measure for `COc1cc2nc(N3CCN(C(=O)C4CCCO4)CC3)nc(N)c2cc1OC` (centres undefined): 0% (inactive); for `Cc1onc(-c2ccccc2)c1C(=O)NCc1cccnc1`: 10% (inactive); for `O=C1c2ccccc2C(Nc2ccc3c(c2)OCCO3)N1Cc1ccc2c(c1)OCO2` (centres undefined): 1% (inactive). Next, `CN(C(=O)c1cc2sccc2n1C)C1CCCCC1`: 6% (inactive); `CCc1cccc(NC(=O)CN(C)S(=O)(=O)c2cccc3nsnc23)c1`: 12% (inactive). Consider `Cc1ccc(CCNC(=O)C2CCCN(S(=O)(=O)c3cnc[nH]3)C2)cc1` (centres undefined), for which the inhibition is 2% (inactive). The same measure for `Oc1ccc2cccnc2c1`: 7% (inactive); for `Cn1c(=O)n(Cc2ccccc2)c(=O)c2c1nc(NCC1CCCO1)n2Cc1ccccc1` (centres undefined): 0% (inactive). Regarding `CN1CCN(CCCN2c3ccccc3Sc3ccc(C(F)(F)F)cc32)CC1`, the inhibition is 1% (inactive).

In the case of `Cc1onc(-c2c(Cl)cccc2Cl)c1C(=O)NCCCN1CCOCC1`, the inhibition is 1% (inactive). The same measure for `COc1ccc(NC2c3ncccc3C(=O)N2Cc2ccccc2)c(OC)c1` (centres undefined): 0% (inactive). `Cc1ccccc1NS(=O)(=O)c1ccc(NC(=O)c2ccco2)cc1`: the inhibition was 0% (inactive). Next, `O=C(Cc1ccccc1)Nc1ccc(CN2CCOCC2)cc1`: 0% (inactive); `Cc1cc(NC(=O)c2cnn3c(C(F)F)cc(C4CC4)nc23)no1`: 0% (inactive); `COc1cccc(NC(=O)N[C@@H](Cc2ccccc2)C(=O)O)c1`: 0% (inactive). Regarding `CC1=C(C(=O)Nc2cccnc2)C(c2ccc(C(C)C)cc2)n2ncnc2N1` (centres undefined), the inhibition was 1% (inactive). Take `O=C(OCN1C(=O)c2ccccc2C1=O)C1CCCCC1`: the inhibition was 1% (inactive). Next, `COc1ccc2c(c1)CCc1c(C(=O)NCc3cccnc3)noc1-2`: 0% (inactive).
